# Hits are enriched below; roughly 2.4% of the tested compounds scored in any of these assays.
# D2 antagonist = HTS Assay for Allosteric Antagonists of the Human D2 Dopamine Receptor: Primary Screen for Antagonists; inhibition, % at 10 µM; AID 485344, 2010; 340,000 compounds, 2% hits; HEK293 TREx D2 cells, calcium flux, dopamine EC80; D(2) dopamine receptor (Homo sapiens), P14416; in the data active = inhibition above about 30%; inactive = below that, where a call was filed; also: 0% is about no effect
# Target sequence (P14416 whole entry, looked up): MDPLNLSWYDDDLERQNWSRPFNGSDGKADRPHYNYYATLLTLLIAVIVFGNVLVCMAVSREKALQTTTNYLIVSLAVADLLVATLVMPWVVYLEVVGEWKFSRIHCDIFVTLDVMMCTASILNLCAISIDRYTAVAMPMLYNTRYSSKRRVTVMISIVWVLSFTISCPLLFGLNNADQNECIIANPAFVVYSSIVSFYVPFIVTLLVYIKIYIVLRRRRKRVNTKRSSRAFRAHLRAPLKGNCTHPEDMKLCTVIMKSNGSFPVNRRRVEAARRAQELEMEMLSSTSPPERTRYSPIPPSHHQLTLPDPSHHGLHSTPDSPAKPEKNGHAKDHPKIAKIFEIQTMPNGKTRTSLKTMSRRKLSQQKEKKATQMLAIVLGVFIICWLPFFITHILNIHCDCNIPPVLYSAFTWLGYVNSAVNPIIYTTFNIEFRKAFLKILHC
#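 Calcium flux kinetic readout in an inducible HEK293 TREx D2 line plated overnight at 30 C. After 180 s compound exposure, an EC80 dopamine challenge follows with another 180 s kinetic read to detect antagonism.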
# D2 PAM-1 = Beta-Arrestin HTS for Positive Allosteric Modulators of the Human D2 Dopamine Receptor: Potentiators; D(2) dopamine receptor (Homo sapiens), P14416; DiscoveRx D2 beta-arrestin cells, luminescence, 90 min; 100% = 57 uM dopamine signal; potentiation, % (no concentration beside the values); 360,000 compounds, 0.23% hits; AID 624464, 2012; in the data active = potentiation above about 50%; inconclusive = mostly about 30% to 49%
#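 D2 cells co-treated with compound plus 50 nM dopamine (EC20) for 90 min at 37 deg C to detect potentiation. Beta-arrestin recruitment was read as enzyme-fragment luminescence after 1 h at ambient temperature. Full response was set by 57 uM dopamine.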
# D2 ag-1 = Beta-Arrestin HTS for Positive Allosteric Modulators of the Human D2 Dopamine Receptor: Agonists; DiscoveRx PathHunter D2 beta-arrestin, luminescence, 90 min; 100% = 57 uM dopamine signal; 360,000 compounds, 0.084% hits; activation, % (test concentration not listed); D(2) dopamine receptor (Homo sapiens), P14416; in the data active = activation above about 40%; inconclusive = between about 15% and that limit
#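 DiscoveRx PathHunter D2 beta-arrestin cells (2,100/well) attached overnight, then compound-stimulated 90 min at 37 C in HBSS/10 mM HEPES/0.1% Tween-20 buffer; beta-galactosidase complementation read by luminescence after 1 h at ambient temperature. Dopamine 57 uM final (EC100) as control.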
# D2 PAM-2 = HTS Assay for Positive Allosteric Modulators of the Human D2 Dopamine Receptor: Primary Screen for Potentiators; potentiation, % at 10 µM; HEK293 T-REx D2, calcium flux, EC20 dopamine potentiation; 340,000 compounds, 0.34% hits;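 active = potentiation over 3 SD above the plate norm, cut at about 30% in these data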; also: 0% is about no effect
#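 Tetracycline-induced Hek293 Trex D2 cells, force-coupled to calcium, loaded with no-wash calcium dye. Compound added with 180 s kinetic read for agonism, then EC20 dopamine and a further 180 s read for potentiation.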
# D2 ag-2 = HTS Assay for Allosteric Agonists of the Human D2 Dopamine Receptor: Primary Screen for Agonists | activation, % at 2 µM | HEK293 T-REx D2 cells, calcium flux agonist mode | 340,000 compounds, 0.53% hits | D(2) dopamine receptor (Homo sapiens), P14416 | AID 485358, 2010;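 active = activation over 3 SD above normal in the single-dose calcium agonist read, cut at about 30% in these data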; also: 0% is about no effect
#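 Tetracycline-induced HEK293 Trex cells with D2 receptor force-coupled to calcium signaling, plated overnight at 30 C and loaded with no-wash calcium dye. Calcium flux read kinetically for 180 s after compound addition; responses flag agonists.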
# Active calls of the source: *; ? = inconclusive; . = no result given; ! = not confirmed by another sample.
SMILES,D2 antagonist,D2 PAM-1,D2 ag-1,D2 PAM-2,D2 ag-2
CN(CCOCCOc1ccc(Cl)cc1Br)Cc1ccccc1,39.9*,-16.0,-0.4,-15.1,0.5
COCCNC(=O)CNC(=O)c1nn(-c2ccc(OC)c(Cl)c2)c(=O)c2ccccc12,18.3,-3.7,-4.3,4.6,0.0
CCS(=O)(=O)c1ccc(O)c(NC(=O)/C=C/c2ccccc2)c1,9.4,-14.1,-4.7,-12.4,-0.5
Cc1ccc(C(=O)O/N=C(\N)c2cccnc2)cc1[N+](=O)[O-],-4.8,66.2*,7.3,-3.2,-0.4
COc1ccccc1NS(=O)(=O)c1ccc(NN=C2CCCC2)c([N+](=O)[O-])c1,34.4*,15.1,0.3,2.7,-0.8
CCOC(=O)c1c(C)n(C)c2ccc(OCC(O)CN3CCN(C)CC3)cc12 (configuration not stated),-1.3,-9.0,-6.7,3.0,0.1
CCC(O)c1cc2c(cc1NC(=O)c1cccc(Br)c1)OCCO2 (configuration not stated),.,.,.,3.1,0.4
O=C(O)CCC(=O)c1ccc(C2CCCCCC2)cc1,.,5.5,-0.8,.,.
Sc1nnc(-c2ccc(Cl)cc2)n1Cc1ccccc1,39.0*,-16.3,2.5,-0.6,-0.2
CN(C(=O)C(=O)c1cn(CC(=O)N2CCCC2)c2ccccc12)C1CCCCC1,0.2,9.8,-2.2,10.2,-0.7
Cc1c(C(=O)Nc2ccc3c(c2)OCCO3)sc2ncnc(N3CCCCC3C)c12 (configuration not stated),-6.5,10.5,0.9,12.9,-0.3
CCCc1cc(=O)n2[nH]c(C)c(-c3ccccc3)c2n1,.,-39.5,-8.5,.,.
CC(=O)Nc1ccc(OCC(O)CN2CCN(c3ccc(C)c(Cl)c3)CC2)cc1 (configuration not stated),20.9,-16.0,2.5,10.1,-0.1
Cc1cccc(OCC(=O)Nc2nnc(S(=O)(=O)N3CCc4ccccc43)s2)c1,.,.,.,5.5,-0.5
O=C(CN(c1ccccc1)S(=O)(=O)c1ccc(Cl)cc1)Nc1cccnc1,33.8*,-10.9,-2.8,-33.4,0.5
Nn1c(SCC(=O)Nc2ccccc2F)nnc1C1CCCCC1,-9.4,-9.8,1.8,36.8*,-0.5
Cc1ccc(S(=O)(=O)N(C)C)cc1NC(=S)Nc1ccc2[nH]c(=O)[nH]c2c1,48.9*,-23.6,-1.8,-13.9,1.4
CCCCc1nc(NCCO)c(C#N)c2c1CCCC2,48.2*,-11.7,-4.8,-4.0,2.1
CCc1ccc2oc(-c3cc(NC(=O)c4cc([N+](=O)[O-])ccc4N4CCOCC4)ccc3Cl)nc2c1,.,.,.,6.9,-0.3
CCOc1ccc(S(=O)(=O)N2CCCCC2)cc1NC(=O)C1CCCC1,.,-9.8,-2.0,.,.
CC(=O)C1=CCC(c2ccccc2)N(S(C)(=O)=O)C1 (configuration not stated),.,-5.6,-5.7,.,.
CCC(C)(C)NC(=O)c1ccc2c(c1)S(=O)(=O)c1ccccc1C2=O,-13.7,71.1*,-0.9,16.7,0.0
O=C(c1ccco1)N1CCN(Cc2c(F)cccc2Cl)CC1,.,-14.8,-2.0,.,.
CCN1CCN(C(=O)c2ccc3c(c2)N(Cc2ccc(F)cc2)C(=O)c2ccccc2S3(=O)=O)CC1,.,.,.,9.0,-1.0
O=C(NCCN1CCc2ccccc2C1)C1CCN(S(=O)(=O)N2CCCCC2)CC1,-3.7,-6.0,1.6,-10.2,34.1*
SMILES,D2 antagonist,D2 PAM-1,D2 ag-1,D2 PAM-2,D2 ag-2
CCCN1C(=O)/C(=C/c2ccc(C)s2)NC1=S,31.4*,-1.7,-1.7,-10.3,0.4
Cn1cc(CC(=O)NCCN2CCOCC2)c2ccccc21,24.5,-9.6,0.1,39.3*,0.2
Cc1ccccc1N1CCN(CCCCN2C(=O)C3CCCN3C2=O)CC1 (configuration not stated),58.9*,-31.5,-3.6,-18.7,7.6
Cn1cnc(S(=O)(=O)N2CCC(C(=O)NCc3ccc(F)cc3)CC2)c1,.,.,.,2.6,2.1
CC(C)CCN1CCN(Cc2cccc3nonc23)CC1CCO (configuration not stated),54.2*,-7.3,-2.1,-22.8,0.9
CCCCCCc1cc2cc(S(=O)(=O)c3ccc(Cl)cc3)c(=O)oc2cc1O,.,3.3,1.7,-5.5,.
